Measured values reported in the supplement of paper PMC7366291.
Structures can show the parent of a compound that is named as a salt. ± gives the standard deviation.

What follows are compounds tested on Danio rerio Tg(wt1b:EGFP) embryo, pronephros (assay: glomerular separation, fold change vs DMSO control; higher = glomeruli further apart (abnormal)). Details: 25 µM; exposure: 24-48 hpf.
Method in brief: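 In HEPES-buffered E3 with 0.003% PTU and 0.5% DMSO, dechorionated Tg(wt1b:EGFP) zebrafish embryos were exposed to 25 μM compound from 24 to 48 hpf at 28.5°C. Pronephroi were then imaged dorsally at 470 nm in 10 z-slices, in 96-well plates filled with agarose. On maximum projections, a Fiji macro turned 16 manually placed reference points into distances and angles, and values more than 2 SD from the feature mean were excluded. Features are fold changes relative to the mean of DMSO-treated embryos from the same day.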

`CC[C@H](C)C(=O)O[C@H]1C[C@H](O)C=C2C=C[C@H](C)[C@H](CC[C@@H](O)C[C@@H](O)CC(=O)O)[C@H]21` [Pravastatin] and `CCC[C@H](N[C@@H](C)C(=O)N1[C@H](C(=O)O)C[C@@H]2CCCC[C@@H]21)C(=O)OCC` [Perindopril] are within error of each other in glomerular separation: 1.12 ± 0.39 for the first, 0.827 ± 0.34 for the second.

`N=C(N)NC(=O)Cc1c(Cl)cccc1Cl` [Guanfacine hydrochloride] and `CCN(CC)CC(=O)Nc1c(C)cccc1C` [Lidocaine hydrochloride] are within error of each other in glomerular separation: 0.827 ± 0.15 for the first, 0.686 ± 0.29 for the second.

`CC(=O)OCC(=O)[C@@]12OC(C)(C)O[C@@H]1C[C@H]1[C@@H]3C[C@H](F)C4=CC(=O)C=C[C@]4(C)[C@@]3(F)[C@@H](O)C[C@@]12C` [Fluocinonide] and `CC1(C)[C@@H](OC(=O)CCC(=O)O)CC[C@]2(C)[C@H]3C(=O)C=C4[C@@H]5C[C@@](C)(C(=O)O)CC[C@]5(C)CC[C@@]4(C)[C@]3(C)CC[C@@H]12` [Carbenoxolone disodium salt] are within error of each other in glomerular separation: 1.04 ± 0.63 for the first, 0.718 ± 0.41 for the second.

`O=C1c2cccc3c2[C@H](CCC3)CN1[C@@H]1CN2CCC1CC2` [Palonosetron hydrochloride] and `COC(=O)[C@@H]1[C@H]2C[C@H]3c4[nH]c5ccccc5c4CCN3C[C@@H]2CC[C@@H]1O` [Yohimbine hydrochloride] are within error of each other in glomerular separation: 1.08 ± 0.37 for the first, 1.24 ± 0.41 for the second.

`Nc1ccc(O)c(C(=O)O)c1` [Mesalamine] and `CC(C)(C)NC[C@H](O)c1ccc(O)c(CO)c1` [Levalbuterol hydrochloride] are within error of each other in glomerular separation: 1.23 ± 0.36 for the first, 0.811 ± 0.27 for the second.

`COCC(=O)Nc1c(I)c(C(=O)NCC(O)CO)c(I)c(C(=O)N(C)CC(O)CO)c1I` (stereo not drawn) [Iopromide] and `CO[C@@H]1[C@@H](OC(N)=O)[C@@H](O)[C@H](Oc2ccc3c(O)c(NC(=O)c4ccc(O)c(CC=C(C)C)c4)c(=O)oc3c2C)OC1(C)C` [Novobiocin sodium salt] are within error of each other in glomerular separation: 0.857 ± 0.4 for the first, 0.71 ± 0.24 for the second.

`Nc1ccn([C@H]2CC[C@@H](CO)O2)c(=O)n1` [Zalcitabine] and `CC[C@@H]1C(=O)OC[C@@H]1Cc1cncn1C` [Pilocarpine nitrate] are within error of each other in glomerular separation: 1.08 ± 0.56 for the first, 1.19 ± 0.19 for the second.

`COc1ccc(NS(=O)(=O)c2ccc(N)cc2)nn1` [Sulfamethoxypyridazine] and `CC1Cc2ccccc2N1NC(=O)c1ccc(Cl)c(S(N)(=O)=O)c1` (stereo not drawn) [Indapamide] are within error of each other in glomerular separation: 0.681 ± 0.15 for the first, 1.2 ± 0.88 for the second.

`CCOc1ccc(Cc2nccc3cc(OCC)c(OCC)cc23)cc1OCC` [Ethaverine hydrochloride] and `CCN(CC)Cc1cc(Nc2ccnc3cc(Cl)ccc23)ccc1O` [Amodiaquin dihydrochloride dihydrate] are within error of each other in glomerular separation: 0.975 ± 0.28 for the first, 0.602 ± 0.18 for the second.

`CC(=O)Oc1ccc(C(c2ccc(OC(C)=O)cc2)c2ccccn2)cc1` [Bisacodyl] and `CC(=O)Oc1cccc2c1C(=O)c1c(OC(C)=O)cc(C(=O)O)cc1C2=O` [Diacerein] are within error of each other in glomerular separation: 0.927 ± 0.28 for the first, 0.691 ± 0.2 for the second.

`O=c1n(CCCN2CCN(c3cccc(Cl)c3)CC2)nc2ccccn12` [Trazodone hydrochloride] and `C(=C\c1ccccc1)/CN1CCN(C(c2ccccc2)c2ccccc2)CC1` [Cinnarizine] are within error of each other in glomerular separation: 1.2 ± 0.34 for the first, 1.15 ± 0.31 for the second.

`O=C(O)c1cc(=O)c2c(OCC(O)COc3cccc4oc(C(=O)O)cc(=O)c34)cccc2o1` [Cromolyn disodium salt] and `CC(C)NC[C@H](O)COc1cccc2ccccc12` [(S)-propranolol hydrochloride] are within error of each other in glomerular separation: 0.753 ± 0.22 for the first, 0.888 ± 0.27 for the second.

`CCCCc1ccc2[nH]c(NC(=O)OC)nc2c1` [Parbendazole] and `CCCCC1(COC(=O)CCC(=O)O)C(=O)N(c2ccccc2)N(c2ccccc2)C1=O` [Suxibuzone] are within error of each other in glomerular separation: 2.51 ± 0.79 for the first, 1.48 ± 0.71 for the second.

Going from `O=C(N[C@H](CO)[C@H](O)c1ccc([N+](=O)[O-])cc1)C(Cl)Cl` [Chloramphenicol] to `O=C(O)Cc1ccc(-c2ccccc2)cc1` [Felbinac], the glomerular separation rises from 1.33 ± 0.57 to 4.74 ± 1.6.

`CCOc1ccccc1OC(c1ccccc1)C1CNCCO1` (stereo not drawn) [Reboxetine mesylate] and `COc1c2occc2c(OC)c2c(=O)cc(C)oc12` [Khellin] are within error of each other in glomerular separation: 1.16 ± 0.43 for the first, 0.835 ± 0.39 for the second.

`CCC1(C)CC(=O)NC1=O` (stereo not drawn) [Ethosuximide] and `C[C@@]1(O)CCOC(=O)C1` [Mevalonic-D, L acid lactone] are within error of each other in glomerular separation: 0.979 ± 0.37 for the first, 0.897 ± 0.23 for the second.

`C#C[C@]1(O)CC[C@H]2[C@@H]3[C@H](C)CC4=C(CCC(=O)C4)[C@H]3CC[C@@]21C` [Tibolone] was tested, and the glomerular separation was 0.915 ± 0.4.
